Laboratory results reported in the supplement of paper PMC6555819.

What was measured:
Test in all cases: PBM binding z-score (relative to random genomic background probes); higher = stronger binding; sequences stand for … in GC…GCGATTGACAGCGTAGAATGAAGG
[1] = system: RARb homodimer (NR concentration 270 nM)
Outline: (§1)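 Probes were double-stranded and carried 34-nt variable regions with direct-repeat seeds, single-nucleotide variants, half-site ablations and random human genomic background sequences, printed on custom Agilent 4×180K protein-binding microarrays. Arrays were incubated 1 h with ligand-free nuclear receptor dimers in PBS pH 7.4, 2% milk, 0.02% Triton X-100, 1 mM DTT, 0.2 mg/mL BSA and 0.4 mg/ml salmon testes DNA. Antibodies against each partner (one per run) detected binding, and scanned fluorescence was regression-normalized. Binding z-scores use the random background probes as reference.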

[2] = system: RARg:RXRa (NR concentration 270 nM, RXRa partner concentration 90 nM)
Outline: as §1

[3] = system: RARg homodimer (NR concentration 270 nM)
Outline: as §1

[4] = system: RXRa DBDmut IVT, anti-RXR (DBD mutation: RXRa K156A/R161A, NR concentration 90 nM)
Outline: as §1

[5] = system: RXRa homodimer (NR concentration 180 nM)
Outline: as §1

[6] = system: THRa:RXRa (NR concentration 90 nM, RXRa partner concentration 90 nM)
Outline: as §1

[7] = system: THRa homodimer (NR concentration 90 nM)
Outline: as §1

[8] = system: VDR:RXRa (NR concentration 270 nM, RXRa partner concentration 90 nM)
Outline: as §1

[9] = system: VDR homodimer (NR concentration 270 nM)
Outline: as §1

Row | Sequence | PBM binding z-score [1] | PBM binding z-score [2] | PBM binding z-score [3] | PBM binding z-score [4] | PBM binding z-score [5] | PBM binding z-score [6] | PBM binding z-score [7] | PBM binding z-score [8] | PBM binding z-score [9]
1 | TCTGCTAGGTCAATTGGTCAGCTAACGAGCTGCC | 2.93 | 3.91 | 4.34 | 1.21 | 2.09 | 2.3 | -0.00918 | 0.925 | -0.473
2 | CAAACTAGGTCACAGAGGTCTAAGTCCGTGCGTA | 3.5 | 4.44 | 4.87 | 1.85 | 3.76 | 3.54 | 1.82 | 4.9 | 1.87
3 | AGAATGAGGTTATACGTAGATCATGGAAGAAAGT | 1.02 | 2.06 | 1.29 | 1.74 | 2.45 | 2.42 | 0.532 | 1.72 | 0.975
4 | ATCTCTAGGTAAAGATAGTTTAGTGAATGCAAAT | 0.204 | 0.354 | 0.533 | -0.0109 | 0.0812 | 0.487 | 0.117 | 0.322 | 0.358
5 | CCGACTGGGGCAAGGTTCCCATAACGCACAGCCA | 0.27 | 0.259 | 0.433 | -0.627 | 0.314 | -0.0449 | -0.119 | -0.47 | -0.153
6 | ATTTCTAGGTAAAGATAGTTCAGTGAATGCAAAT | 0.935 | 0.671 | 0.813 | 0.38 | 0.418 | 1.02 | 0.00694 | 1.18 | 0.94
7 | ACTAGCAGGGCAAGGGTCACTCAAGATTAGTCCG | 3.73 | 4.34 | 3.78 | 0.379 | 4.53 | 2.73 | -0.1 | 2.95 | 1.17
8 | GCGACTGGGGCAAAGCAGGTTGCCATAAGGTTGG | 0.156 | 0.0303 | 0.101 | -0.48 | -0.0833 | 1.59 | -0.471 | -0.612 | -0.513
9 | CCGACTGGGGCAAGGTTACCAGAACGCACAGCCA | 1.39 | 1.01 | 1.27 | -0.418 | 1.07 | 1.06 | -0.142 | 0.0138 | -0.475
10 | TGAATAAGGTTATAAGATCAGGGAACGTTGCAAA | 0.682 | 1.59 | 1.14 | 0.444 | 1.89 | 1.79 | 0.426 | 0.743 | 0.135
11 | CCTTACGGGCCAAGGTTATAGCACGGGTGGTACG | 0.655 | 0.306 | 0.628 | -1.14 | 0.273 | 0.713 | 0.104 | -0.139 | 0.207
12 | TAGGCTAGGTCAGATCGGGCCAGTATACGCTATA | 2.06 | 2.87 | 3.61 | -0.36 | 1.45 | 4.13 | -0.412 | 0.927 | -0.515
13 | CCGAGTAGGATATGGGGCATTCAGGCAACGGTGA | 0.223 | -0.15 | 0.00405 | -0.637 | 0.133 | 0.16 | 0.0622 | -0.284 | -0.318
14 | GCGACTGGGGCGTCAGCAGGTTACCATAACTTAA | 0.457 | 0.162 | -0.368 | -0.119 | 0.154 | 0.661 | -0.199 | -0.382 | -0.488
15 | CTTGCTAGGTCAATGGTCAGCTAAAGCAGCTCGC | 2.82 | 3.48 | 4.68 | 1.61 | 2.34 | 2.13 | 0.43 | 0.921 | -0.158
16 | CGTCCAAGGTCATAGGAGGTTAGTGAAGACAGAT | 4.27 | 5.73 | 5.72 | 3.76 | 5.53 | 4.76 | 3.13 | 5 | 2.99
17 | CCTACTGGGCCAAAGATCATTGATTCCAATGCTC | -0.626 | 0.0876 | -0.132 | -0.275 | 0.0908 | -0.415 | -0.657 | -0.31 | -0.324
18 | CGTCCAAGGTCAAAGGTCAGTCAAGAGATGACGG | 5.67 | 8.89 | 8.17 | 4.11 | 10.3 | 4.85 | 2.87 | 6.84 | 3.58

Row | Sequence | PBM binding z-score [1] | PBM binding z-score [2] | PBM binding z-score [3] | PBM binding z-score [4] | PBM binding z-score [5] | PBM binding z-score [6] | PBM binding z-score [7] | PBM binding z-score [8] | PBM binding z-score [9]
19 | AGAACCAGGGCAATGAGTTGATAGCACGGGTGGC | 0.48 | 0.321 | 0.673 | 0.0529 | 0.352 | 0.225 | -0.251 | 3.6 | 0.986
20 | GCTGCTAGGTCAGGTTGGCCAGCTAACGGGTACG | 2.23 | 2.48 | 3.46 | -0.0229 | 0.917 | 1.46 | 0.0199 | 0.052 | 0.0457
21 | CCTCCTGGGCCAAGGTCATTGATCAGTCAAAGCA | 3.38 | 3.6 | 3.13 | 0.822 | 3.1 | 3.43 | 2.34 | 2.91 | 3.08
22 | ACTAGCGGGCCAAGGGTCACTCAAGATTAGTCCG | 3.7 | 3.9 | 3.71 | 0.364 | 4 | 2.62 | -0.0687 | 2.66 | 1.07
23 | ACTATTAGTTGACTTAGGGCAATCGATACGACGC | 0.586 | 0.781 | 0.924 | 0.592 | 0.921 | 1.31 | 0.18 | 0.462 | 0.448
24 | AGAATCAGGTTAAGATCAGGGAAACAGAATACAT | 0.909 | 0.705 | 0.926 | 0.172 | 0.786 | 1.45 | 0.772 | 0.3 | 0.415
25 | ACTAGTTGGTCAGCTGAGGTCACTCACAATTCGG | 4.24 | 3.48 | 3.38 | 1.11 | 3.13 | 4.98 | 4.9 | 3.95 | 2.68
26 | ACCTCTAGGTAAAGTTCAGTGAAAGATCGATAGA | 2.27 | 1.59 | 2.19 | 1.47 | 0.983 | 0.866 | -0.127 | 0.835 | 1.51
27 | TCTATTAGTTGAAGGGCGACCGACGAGTCCGTTT | 0.596 | 0.105 | -0.00665 | 1.84 | 0.439 | 0.0101 | 0.203 | 0.925 | 1.32
28 | ATATTTAGGTTAAGGGTCATTCAGGTTGGTTCGC | 4.22 | 4.81 | 3.84 | 2.51 | 5.68 | 3.95 | 3 | 5.46 | 5.16
29 | AGTCAAAGTTCAGGACGAGGTAACGTATAGCACG | 3.26 | 4.94 | 4.94 | 3.22 | 3.15 | 3.88 | 1.73 | 3.14 | 2.37
30 | CGTCGAAGGTCATAGGAGGTCAGTGAAGACAGAT | 5.29 | 6.92 | 7.53 | 3 | 6.64 | 5.27 | 1.39 | 6.76 | 3.45
31 | TTACTAAGGTGAGCTGAGGTCGTTGATCCAACTC | 1.96 | 1.39 | 1.38 | 0.464 | 1.52 | 4.79 | 2.51 | 4.42 | 2.32
32 | GGAACGAGCGCATTCGAGTTGATAGCATGGCGAT | -0.974 | -0.544 | -0.227 | 0.0101 | -0.607 | -0.857 | -1.27 | -0.761 | -0.406
33 | ACAGACAGGTGTTGAAGGTAACTCAGGCTATCAT | -0.0362 | -0.0194 | 0.114 | -0.19 | 0.0702 | 0.786 | 0.073 | -0.203 | -0.587
34 | ATATGTGGGTTAGCTGGGGTCATTCAGACTAGGC | 3.54 | 3.97 | 2.93 | 2.16 | 5.59 | 5 | 3.84 | 5.99 | 5.73
35 | GCATATAGGAAATACAAGGTGAAAGTCCGATTGT | 0.623 | 0.263 | 0.484 | 0.294 | 0.281 | 1.94 | 0.81 | -0.189 | -0.126
36 | TCTTGTAGATCTGCAGGTTAAGAAAGCTGGCCAA | 0.11 | -0.162 | -0.524 | 0.681 | 0.267 | 0.319 | -0.531 | 0.239 | -0.245
